The text below walks through data of PubChem BioAssay (Tox21).

Several values for one entry are separate records, joined by “and”; a condition that tells them apart may be missing. Identical values can stand only once. Records with an inconclusive call do not appear. A call without a number means that no potency is given here. More than one record can exist for a structure, and the calls need not agree. Activity calls are given as the source filed them. The call rests on the fitted dose curve; in most records, active means well fitted activation curve with a large enough effect in the repeat runs; inconclusive means weak or mixed curves; inactive means flat fitted curve, though single readings scatter.
Potency means the concentration at half of the fitted maximal effect.

The test is described as follows: A CellTox Green Cytotoxicity Assay to monitor cytotoxicity in HepG2 cells - 16 hour (AID 1224876). Further: nearly all actives have a fitted effect of over 45% in size. The note with it: CellTox Green fluorescence; series mostly up to 76.8 µM; cytotoxicity increase: at the top concentration. The text has this:
National Center for Advancing Translational Sciences [NCATS]
NIH Chemical Genomics Center [NCGC]
U.S. Environmental Protection Agency [EPA]
National Institutes of Environmental Health Sciences [NIEHS]
National Toxicology Program [NTP]
Cell-based models are critical for drug discovery. Determining the natural cytotoxic effects resulting from test compounds is an essential research activity. A CellTox Green Cytotoxicity Assay to monitor cytotoxicity in real time of continues cell culture during 40 hours of the compound treatment was used to screen Tox21 10K library compounds in HepG2 cells. CellTox Green Cytotoxicity Assay is a nonlytic, homogeneous, biofluorescent method to measure cytotoxicity in cell culture after experimental manipulation. The assay system uses a proprietary asymmetric cyanine dye that is excluded from viable cells but preferentially stains the dead cell's DNA. […] Viable cells produce no appreciable increases in fluorescence. Therefore, the fluorescence signal produced by the binding interaction with dead cell DNA is proportional to cytotoxicity.
The mixture of HepG2 cell suspension and reagents were dispensed at 600cells/6 ul/well in 1536-well tissue culture treated black solid bottom plates using a Multidrop dispenser. After the assay plates were incubated at a 37 C/5% CO2 incubator for 5 hours, 23 nL of compounds dissolved in DMSO, positive and negative controls was transferred to the assay plate by a pintool work station. The plates were incubated at 37 C for 40 hours. The fluorescence intensity were measured at 0h, 8h, 16h, 24h, 32h and 40h time points using ViewLux plate reader during compound treatment.
As to `Nc1ccc(-c2ccccc2)cc1`, the Potency entry is “inactive”.
The same measure, in the same setting: next, `N#CC(Br)Br`: “inactive”; `CCN(N=O)C(N)=O`: “inactive”; `CCN(CC)C(=O)/C(Cl)=C(\C)OP(=O)(OC)OC`: “inactive”.
For `Oc1ccc(-c2ccccc2)cc1`, the “cytotoxicity increase” value was -11.5% (inactive).
Take `C=C(C)[C@H]1Cc2c(ccc3c2O[C@@H]2COc4cc(OC)c(OC)cc4[C@@H]2C3=O)O1`: the Potency result was “inactive”.
The same measure, in the same setting: next, `O=C1C=CC(=O)C=C1`: “inactive”.
As to `O=c1oc2ccccc2c(O)c1C(CC(O)c1ccc(-c2ccc(Br)cc2)cc1)c1ccccc1` (stereo not given), the Potency result was “inactive”.
On the same count and under the same terms, next, `CC1(C)C(C=C(Cl)Cl)C1C(=O)OC(C#N)c1cccc(Oc2ccccc2)c1` (stereo not given): “inactive”.
The same measure, in the same setting: next, `O=C(O)C(F)(F)C(F)(F)C(F)(F)C(F)(F)C(F)(F)C(F)(F)C(F)(F)F`: “inactive”; `Cc1ccc2c(c1N)C(=O)c1ccccc1C2=O`: “inactive”.
Take `CCC(=O)O[C@H]1CC[C@H]2[C@@H]3CCC4=CC(=O)CC[C@]4(C)[C@H]3CC[C@]12C`: the Potency is 38.9 µM (active).
For the compound `COP(=S)(OC)Oc1ccc([N+](=O)[O-])cc1`, the Potency entry is “inactive”.
In the case of `C=CCN(CC=C)C(=O)C(Cl)Cl`, the Potency entry was “inactive”.
Take `Oc1c(Cl)c(Cl)c(Cl)c(Cl)c1Cl`: the Potency entry is “inactive”.
Still for that read-out and setting: for `O=C(NC(=O)c1c(F)cccc1F)Nc1ccc(Cl)cc1` the value was “inactive”.
Take `O=Cc1ccco1`: the “cytotoxicity increase” value was -9.45% (inactive).
Take `CCC(C)(C)c1ccc(O)cc1`: the Potency is 44.1 µM (active) and 43.6 µM (active).
On to `CC(C)(OOC(C)(C)c1ccccc1)c1ccccc1`, for which the Potency entry is “inactive”.
With `CCCCCCCCCCCOC(=O)c1ccccc1C(=O)OCCCCCCCCCCC`, the Potency entry is “inactive”.
Regarding `O=C(O)CC[N+](=O)[O-]`, the Potency entry is “inactive”.
On the same count and under the same terms, next, `Nc1ccc(Cl)cc1N`: “inactive and 40.4 µM (active)”; `NNC(N)=S`: “inactive”.
As for `CCCCCc1cc(O)cc(O)c1`, the “cytotoxicity increase” value was 35.9% (inactive).
As for `C#CCOS(=O)OC1CCCCC1Oc1ccc(C(C)(C)C)cc1` (stereo not given), the Potency result was “inactive”.
As for `C=CC(=O)OCCO`, the Potency result was “inactive”.
`c1ccc(P(c2ccccc2)c2ccccc2)cc1`: the Potency result is “inactive”.
As for `CCCCCCOC(=O)c1ccccc1C(=O)OCCCCCC`, the Potency entry was “inactive”.
The same measure, in the same setting: for `Cc1cc(Cl)ccc1OCCCC(=O)O` the value was “inactive”; for `CCCCCCCCOC(=O)c1ccccc1C(=O)OCCCCCCCC`, “inactive”.
The same measure, in the same setting: for `Cc1c(COC(=O)[C@@H]2[C@H](/C=C(\Cl)C(F)(F)F)C2(C)C)cccc1-c1ccccc1` the value was “inactive”.
`O=[N+]([O-])c1ccc(O)c([N+](=O)[O-])c1`: the Potency entry was “inactive”.
Turning to `CCCCC(CC)COC(=O)c1ccc(C(=O)OCC(CC)CCCC)c(C(=O)OCC(CC)CCCC)c1` (stereo not given), the Potency result was “inactive”.
As for `ClC1C(Cl)C(Cl)C(Cl)C(Cl)C1Cl` (stereo not given), the Potency result is “inactive”.
For `Oc1cc(Cl)ccc1Oc1ccc(Cl)cc1Cl`, the Potency is 44.7 µM (active) and 19 µM (active).
`CCCCC(CC)COC(=O)Cl` (stereo not given): the “cytotoxicity increase” value is -0.743% (inactive).
Still for that read-out and setting: for `c1ccc(NNc2ccccc2)cc1` the value was 2.82% (inactive).
In the case of `Clc1nc(Cl)nc(Cl)n1`, the Potency entry was “inactive”.
Same read-out and setting: for `CNC(=O)N(C)c1nnc(C(C)(C)C)s1` the value was “inactive”.
For `O=S(=O)(Oc1ccc(Cl)cc1)c1ccc(Cl)cc1`, the Potency entry was “inactive”.
